According to PubChem BioAssay (NCATS):
Inconclusive results are not listed. Activity calls are given as the source filed them. Unless noted, calls follow the shape of the dose curve; as a rule, active = well fitted curve in the direction sought with a large enough effect; inconclusive = small, poorly fitted or top-dose-only effect, or another doubt; inactive = no such curve, though single readings can be large; an effect the other way counts as inactive or inconclusive.

Experiments:
[1] = Cytotoxicity counterscreen for inhibitors of SARS-CoV-2 cell entry (AID 1645845; calls by dose curve; also: nearly all actives have a fitted effect of over 50% in size; also: potency is read from the fitted curve at half-maximal effect); conditions: outcome: dose series up to 57.1 µM unless noted
In short: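 HEK293-ACE2 cells (Expi293F stably expressing human ACE2) seeded overnight, then compound for 1 h plus 48 h at 37C. Viability as ATP content by luminescence; normalized to wells with cells and media-only wells.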

[2] = Primary qHTS for inhibitors of nuclear receptor binding SET domain protein 2 (NSD2) in an isogenic RCH-ACV NSD2 p.E1099K mutant (9B) (AID 1645876); also: nearly all actives have a fitted effect of over 70% in size; also: potency is read from the fitted curve at half-maximal effect
[3] = Primary qHTS for inhibitors of nuclear receptor binding SET domain protein 2 (NSD2) in an RCH-ACV wild type WT cells (2C) (AID 1645877); also: nearly all actives have a fitted effect of over 70% in size; also: potency is read from the fitted curve at half-maximal effect
[4] = Primary qHTS to identify inhibitors of SARS-CoV-2 cell entry (AID 1645846; calls by dose curve; also: nearly all actives have a fitted effect of over 45% in size; also: potency is read from the fitted curve at half-maximal effect); conditions: SARS-CoV-2 pseudovirus cell entry assay, luminescence; activity change, negative = inhibition: at 57.1 µM (top of the series) unless noted
In short: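 HEK293 cells stably expressing human ACE2, pre-treated 1 h with compound, then infected with MLV particles pseudotyped with Wuhan-Hu-1 spike (C-terminal 19-aa truncation). Luciferase luminescence after 48 h at 37 °C, normalised to spike PP and bald PP.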

[5] = qHTS assay to identify inhibitors of the type 1 interferon - major histocompatibility complex class I in skeletal muscle: Counter screen cell viability and HiBit confirmation (AID 1347412); conditions: iHSKM muscle cells + IFN-b, HiBiT or CellTiter-Glo, 24 h; also: nearly all actives have a fitted effect of over 60% in size; also: potency is read from the fitted curve at half-maximal effect; as to activity change, negative = inhibition: % is scaled to controls: 0 for no effect and ±100 for the full control effect
In short: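 CRISPR HLA-B*08:01-HiBit immortalized human myoblasts (C25cl48) stimulated with 4 ng/ml IFN-beta and compounds (12-point 1:3, top 46 uM final) for 24 h at 37 C. Duplicate plates read by HiBit lytic luminescence or CellTiter Glo ATP.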

[6] = Confirmatory qHTS to identify inhibitors of SARS-CoV-2 cell entry (AID 1645844; calls by dose curve; also: potency is read from the fitted curve at half-maximal effect; nearly all actives have a fitted effect of over 45% in size)
In short: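 HEK293-ACE2 cells were pretreated 1 h with compound, then infected with MLV-based pseudoparticles bearing C-terminally truncated Wuhan-Hu-1 spike for 48 h at 37C; luciferase luminescence normalized to spike PP and bald PP wells.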

[7] = VSVG counterscreen qHTS to identify inhibitors of SARS-CoV-2 cell entry (AID 1645847; calls by dose curve; also: potency is read from the fitted curve at half-maximal effect; nearly all actives have a fitted effect of over 65% in size)
In short: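 HEK293-ACE2 cells (Expi293F, human ACE2) pretreated 1 h with compound, then infected with MLV-based VSV-G pseudotyped particles for 48 h at 37 C; luciferase luminescence normalized to VSV-G PP and bald PP wells.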

[8] = Confirmatory qHTS for VERO E6 Cytotoxicity Assay: Counterscreen for SARS-CoV-2 CPE Assay (AID 1508605; calls by dose curve; also: % is scaled to controls: 0 for no effect and ±100 for the full control effect; nearly all actives have a fitted effect of over 60% in size)
[9] = qHTS Assay for Lipid Storage Modulators (AID 1519; calls by dose curve; as to activity change, negative = inhibition: % is scaled to controls: 0 for no effect and ±100 for the full control effect); conditions: Drosophila S3 cells, BODIPY lipid droplet/cell ratio, laser cytometry, cells loaded with oleic acid
In short: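 Cells seeded at 5,000 per well were treated with compounds over a concentration series and loaded with oleic acid (400 uM, as added). Lipid droplet fluorescence (488 nm excitation, 500-530 nm channel) was read by laser-scanning cytometry and normalized to 20 uM Triacsin C.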

CN1C(=O)[C@@H](NC(=O)[C@H](CCC(F)(F)F)[C@H](CCC(F)(F)F)C(N)=O)N=C(c2ccccc2)c2ccccc21
Potency [1]: inactive
Potency [2]: inactive
Potency [3]: inactive

COC12C(COC(N)=O)C3=C(C(=O)C(C)=C(N)C3=O)N1CC1C2N1C (stereo unspecified)
Potency [1]: inactive
Potency [2]: 1660 nM (active)
Potency [3]: 1050 nM (active)

C[C@@]12OC(=O)[C@]1([C@@H](O)[C@@H]1C=CCCC1)NC(=O)[C@@H]2CCCl
activity change, negative = inhibition [4]: -97.7%
Potency [2]: 118 nM (active)
Potency [3]: 105 nM (active)
Potency ([5]; HiBiT): 176 nM (active)

C/C=C(\C)C(=O)N[C@@H](c1ccccc1)[C@@H](O)C(=O)O[C@H]1C[C@@]2(O)[C@@H](OC(=O)c3ccccc3)[C@@H]3[C@]4(OC(C)=O)CO[C@@H]4C[C@H](O)[C@@]3(C)C(=O)[C@H](OC(C)=O)C(=C1C)C2(C)C
Potency [6]: 4.3 nM (active)
Potency [1]: inactive
activity change, negative = inhibition [4]: -81.8%
Potency [7]: 108 nM (active)
Potency [2]: 26.3 nM (active)
Potency [3]: 26.3 nM (active)

Cc1[nH]ncc1-c1cc2nc([C@@H]3CC4CCN3CC4)[nH]c(=O)c2s1
Potency [2]: 2350 nM (active)
Potency [3]: 934 nM (active)
Potency ([5]; HiBiT): 4430 nM (active)
activity change, negative = inhibition ([5]; Viability, at 45.9 µM (top of the series)): 15.9% (inactive)

CCCCCCC(C)(C)c1cc(O)c2c(c1)OC(C)(C)C1CC=C(CO)C[C@H]21 (stereo partly specified)
Potency [8]: inactive
Potency [1]: inactive
activity change, negative = inhibition [4]: -8.86%
Potency [2]: inactive
Potency [3]: inactive
Potency ([5]; Viability): 35200 nM (active)

CC(=O)O[C@@]12CO[C@@H]1C[C@H](O)[C@@]1(C)C(=O)[C@H](O)C3=C(C)[C@@H](O)C[C@@](O)([C@@H](OC(=O)c4ccccc4)[C@H]21)C3(C)C
Potency [1]: inactive
Potency [2]: inactive

COc1cc2cc(c1Cl)N(C)C(=O)C[C@H](OC(=O)C(C)C)[C@]1(C)O[C@@H]1[C@H](C)[C@@H]1C[C@@](O)(NC(=O)O1)[C@H](OC)/C=C/C=C(\C)C2
activity change, negative = inhibition [4]: -80.9%
Potency [2]: inactive
Potency [3]: inactive

C[C@]12COC(=O)C[C@@H]1CC[C@@H]1[C@@H]2CC[C@@]2(C)[C@H]1CC[C@]2(C)O
Potency [1]: inactive
activity change, negative = inhibition [4]: -8.16%

CC(=O)OC[C@H]1O[C@@H]([S-])[C@H](OC(C)=O)[C@@H](OC(C)=O)[C@@H]1OC(C)=O.CC[PH+](CC)CC.[Au]
Potency [1]: 3160 nM (active)
Potency [4]: 1260 nM (active)
Potency [2]: 742 nM (active)
Potency [3]: 742 nM (active)
Potency ([5]; HiBiT): 1110 nM (active)

CC(C)(NC(=O)O[C@@H]1CN2CCC1CC2)c1csc(-c2ccc(F)cc2)n1
Potency [1]: inactive

O=C(O)CNC(=O)C1C(=O)N(C2CCCCC2)C(=O)N(C2CCCCC2)C1=O
Potency [1]: inactive
activity change, negative = inhibition [4]: -12.5%
Potency [2]: inactive

CO[C@H]1CCC(O[C@H]2C[C@H]([C@]3(C)CC[C@]4(C[C@H](O)[C@@H](C)[C@@H]([C@@H](C)/C=C(\C)C(=O)[C@H](C)C[C@H](C)C(=O)O)O4)O3)O[C@]3(O[C@@H]([C@H]4O[C@@](O)(CO)[C@H](C)C[C@@H]4C)C[C@@H]3C)[C@@H]2C)O[C@@H]1C (stereo partly specified)
Potency [6]: 681 nM (active)
Potency [7]: 607 nM (active)
Potency [2]: 209 nM (active)
Potency ([5]; HiBiT): 12500 nM (active)
Potency ([5]; Viability): 14000 nM (active)

N#CC(O[C@@H]1O[C@H](CO[C@@H]2O[C@H](CO)[C@@H](O)[C@H](O)[C@H]2O)[C@@H](O)[C@H](O)[C@H]1O)c1ccccc1 (stereo partly specified)
Potency [1]: inactive
Potency [2]: inactive
Potency [3]: inactive

COc1cc(C)[nH]c(=O)c1CNC(=O)c1c(C)n([C@H](C)C2CCN(CC(F)(F)F)CC2)c2ccccc12
Potency [1]: inactive
activity change, negative = inhibition [4]: 4.42%
Potency [3]: inactive

C=CCN1CC[C@@]2(C)c3cc(O)ccc3CC1[C@@H]2C
activity change, negative = inhibition ([9]; at 57.5 µM (top of the series)): -0.315% (inactive)
max response ([9]; measured here: cell count channel max response): 26.7%
max response ([9]; measured here: lipid channel max response): 28.1%
